This is a sample that favours compounds with a hit; in the whole collection about 21% have one here.
Shiga inhibitor = blocks Shiga toxin action in Vero cells; Vero cells, Shiga toxin protein synthesis inhibition reporter; inhibition, % at 38.7 µM; 290,000 tested, 9.2% active; AID 2315; in the data active = inhibition mostly above about 28%, no sharp cut-off; inactive = mostly below about 43%; note: 0% is about no effect
Cycloheximide cs = affects cycloheximide protein synthesis inhibition readout, counter-screen | cell reporter, cycloheximide protein synthesis inhibition counterscreen | max response, % | 300,000 tested, 12% active | AID 2314; in the data active = max response mostly above about 13%, no sharp cut-off; inactive = mostly below about 14%; note: read at 38.3 µM for the half of the compounds with a filed dose; 0% is about no effect
Pf growth 96h = P. falciparum growth inhibition at 96 hours | P. falciparum luciferase reporter growth, 96 h | 320,000 tested, 6.9% active | Potency, µM (series often up to 28.7 µM), inactives show at the highest dose activity change, negative = inhibition, most hits filed as inhibitors; note: potency is the fitted concentration of half-maximal effect; % is set by controls: 0 for no effect and ±100 for the full control effect
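Readout is luminescence from an integrated firefly luciferase in P. falciparum. Red cells, 2% hematocrit and 0.05% parasitemia final, were cultured with compound through two parasite generations (96 hours) at 37 C, 5% CO2.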
FBPA Giardia inh = blocks Giardia fructose-bisphosphate aldolase activity | A8B2U2 | purified Giardia FBPA | Potency, µM (top dose mostly 59.6 µM), inactives show top-dose activity, negative = inhibition, actives largely listed as inhibitors | 290,000 tested, 0.71% active | AID 2451; note: potency is the fitted concentration of half-maximal effect; % is set by controls: 0 for no effect and ±100 for the full control effect; nearly all actives have a fitted effect of over 55% in size
Target sequence (A8B2U2 whole entry, looked up): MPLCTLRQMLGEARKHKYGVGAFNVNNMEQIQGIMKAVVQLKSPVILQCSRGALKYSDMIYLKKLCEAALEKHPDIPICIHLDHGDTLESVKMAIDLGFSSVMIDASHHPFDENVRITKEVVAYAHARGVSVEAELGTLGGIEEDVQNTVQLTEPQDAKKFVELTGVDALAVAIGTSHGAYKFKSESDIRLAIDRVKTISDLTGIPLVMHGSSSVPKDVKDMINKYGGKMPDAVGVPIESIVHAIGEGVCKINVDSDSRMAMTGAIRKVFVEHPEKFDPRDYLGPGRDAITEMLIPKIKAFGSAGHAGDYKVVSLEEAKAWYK
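40 nM FBPA preincubated 10 min at RT with compound (up to 57.5 uM final), then substrate plus GAPDH/TPI/NAD/arsenate coupling and diaphorase/resazurin added. Fluorescence read after 20 min at RT, 525/598 nm.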
Pf growth 48h = P. falciparum growth inhibition at 48 hours (one generation); P. falciparum luciferase growth in erythrocytes, 48 h; Potency, µM (titrated, usually from 28.7 µM), for inactives: at the highest dose activity change, negative = inhibition, actives largely listed as inhibitors; 310,000 tested, 5.9% active; note: potency is the fitted concentration of half-maximal effect; % is set by controls: 0 for no effect and ±100 for the full control effect
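Luminescence readout; reporter = integrated firefly luciferase in P. falciparum. RBC culture at 2% hematocrit, 0.1% parasitemia final, 37 C/5% CO2; decreased signal taken as growth inhibition.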
NS1 inh = influenza NS1 inhibition; Potency, µM (doses to about 46.1 µM), without a hit: at the highest dose activity, positive = more growth; 270,000 tested, 0.4% active; AID 2326; calls by dose curve; note: potency is the fitted concentration of half-maximal effect; actives are rising curves; nearly all actives have a fitted effect of over 50% in size
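Recovery from NS1-induced slow growth read by OD600 in budding yeast switched to galactose assay medium (pH 6.0, -URA) at 1:100 dilution. Compound 23 nl per well; the matching strain lacking NS1 serves as control.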
An asterisk follows results filed as active; ! = a repeat was not active; [ ] = another dose, or the depositor's remark. Unless noted, calls come from the whole dose curve; as a rule, active = well fitted curve in the direction sought with a large enough effect; inconclusive = small, poorly fitted or top-dose-only effect, or another doubt; inactive = no such curve, though single readings can be large; an effect the other way counts as inactive or inconclusive.

For CCC(=O)NCC(c1cccs1)S(=O)(=O)c1ccc(C)cc1 (stereo not given) the results were Shiga inhibitor 4, Cycloheximide cs -3, Pf growth 96h inconclusive, FBPA Giardia inh 0%, Pf growth 48h 20% and NS1 inh inconclusive.
CC1=CC(C)(C)Nc2ccc(OC(=O)c3cccnc3)cc21 was read as Shiga inhibitor 94*, Cycloheximide cs 27*, FBPA Giardia inh -13%, Pf growth 48h 5.2µM* and NS1 inh -8%.
Screening CCC(C)C(NC(=O)C1CCC(C)CC1)C(=O)Nc1ccc(OC)cc1 (stereo not given) returned Shiga inhibitor -6, Cycloheximide cs 9, Pf growth 96h -19%, FBPA Giardia inh 8%, Pf growth 48h inconclusive and NS1 inh 0%.
For CN(C)CCCN1c2ccccc2CCc2ccc(Cl)cc21 the results were Shiga inhibitor -16, Cycloheximide cs -4, Pf growth 96h inconclusive, FBPA Giardia inh -15%, Pf growth 48h 13µM* and NS1 inh -33%.
For O=C(N/C=C/c1ccccc1)Nc1ccc(Cl)cc1 the results were Shiga inhibitor 198*, Cycloheximide cs 74*, Pf growth 96h 88%, FBPA Giardia inh 2%, Pf growth 48h 98% and NS1 inh -47%.
COc1ccccc1CCC(=O)OCC(=O)Nc1ccc(C(N)=O)cc1 was read as Shiga inhibitor 36, Cycloheximide cs -2, Pf growth 96h 15%, FBPA Giardia inh -7%, Pf growth 48h 13% and NS1 inh 18%.
For COc1cccc2cc(-c3csc(NC(=O)CCC(=O)NCCCN4CCC(C)CC4)n3)c(=O)oc12 the results were Shiga inhibitor 73*, Cycloheximide cs 28*, Pf growth 96h -9%, FBPA Giardia inh 1%, Pf growth 48h -48% and NS1 inh -4%.
For COc1ccc2cc(CN(CC3CCCO3)C(=S)Nc3ccccc3)c(=O)[nH]c2c1 (stereo not given) the results were Shiga inhibitor -7, Cycloheximide cs 3, Pf growth 96h inconclusive, FBPA Giardia inh -8%, Pf growth 48h 9.3µM* and NS1 inh 10%.
`COc1ccc(NC(=O)CN(C)CC(=O)c2[nH]c(C)c(C(C)=O)c2C)cc1` gave Pf growth 96h 1% and Pf growth 48h inconclusive.
`Clc1ccc2c(c1)C=Nc1c(NCc3ccccc3)ncnc1O2` gave Shiga inhibitor -11, Cycloheximide cs -4, Pf growth 96h 40%, FBPA Giardia inh 1%, Pf growth 48h inconclusive and NS1 inh 3%.
COC(=O)/C(=C\Nc1ccc(Oc2ccc(F)cc2F)nc1)NC(=O)c1ccccc1 was read as Shiga inhibitor 19, Cycloheximide cs 7, Pf growth 96h 61%, FBPA Giardia inh -16%, Pf growth 48h 3% and NS1 inh 3%.
For O=C1N/C(=C\c2nc3ccccc3s2)c2ccccc21 the results were Shiga inhibitor 76*, Cycloheximide cs 62*, Pf growth 96h inactive, FBPA Giardia inh -7%, Pf growth 48h 110% and NS1 inh -3%.
Screening CCOc1cc(NC(=O)c2ccccn2)c(OCC)cc1NC(=O)c1cccc(C)c1 returned Shiga inhibitor -8, Cycloheximide cs -9, Pf growth 96h 12µM*, FBPA Giardia inh 1%, Pf growth 48h -20%[1.15 µM] and NS1 inh 2%.
For NCCCCC(N)C(=O)NC(Cc1ccc(O)cc1)C(=O)NC(CCCCN)C(=O)O (stereo not given) the results were FBPA Giardia inh -3%.
`COc1ccccc1N1CCN(C(=O)CSc2ccccc2)CC1` gave Shiga inhibitor 65*, Cycloheximide cs 27*, Pf growth 96h 51%, FBPA Giardia inh 1% and NS1 inh -3%.
Screening COc1ccc(C)cc1NC(=O)C(OC(=O)CNC(=O)c1ccc(Br)cc1)c1ccccc1 (stereo not given) returned Shiga inhibitor 10, Cycloheximide cs 12*, Pf growth 96h 43%, FBPA Giardia inh 3%, Pf growth 48h 5% and NS1 inh 5%.
For COC(=O)c1ccc(N(CC(=O)NC2CCCCC2)C(=O)CNC(=O)c2ccco2)cc1 the results were Shiga inhibitor -5, Cycloheximide cs -2, Pf growth 96h -30%, FBPA Giardia inh 4%, Pf growth 48h 5% and NS1 inh -10%.
CC(=O)c1c(C)[nH]c(C(=O)Nc2cccc(C)c2C)c1C was read as Shiga inhibitor 17, Cycloheximide cs -1, Pf growth 96h 17%, FBPA Giardia inh -11%, Pf growth 48h 5% and NS1 inh -15%.
Cc1ccc(-c2cn(-c3ccccc3)c3[n+]2CCCS3)cc1 was read as Shiga inhibitor 32, Cycloheximide cs -3, Pf growth 96h 0.37µM*!, FBPA Giardia inh -3%, Pf growth 48h 1µM* and NS1 inh 15%.
CCCc1cc(=O)[nH]c(SCCc2ccccc2)n1 was read as Shiga inhibitor 30, Cycloheximide cs 12*, Pf growth 96h 9.3µM*, FBPA Giardia inh -25%, Pf growth 48h 17% and NS1 inh -2%.
For Cc1cc([N+](=O)[O-])ccc1NC(=O)c1ccco1 the results were Shiga inhibitor -3, Cycloheximide cs -1, Pf growth 96h inconclusive, FBPA Giardia inh 5%, Pf growth 48h 58% and NS1 inh 8%.
`CC(=O)Nc1c2sscc-2n(C)c1=O` gave Shiga inhibitor 36*, Cycloheximide cs 47* and FBPA Giardia inh 0%.
Cc1ccc(C)c2[nH]c(=O)c(CCNC(=O)CCc3ccccc3)cc12 was read as Shiga inhibitor 5, Cycloheximide cs 2, Pf growth 96h 5%, FBPA Giardia inh -2%, Pf growth 48h -5% and NS1 inh 0%.
For CCc1cc(CNC(=O)c2ccc(OC3CCN(CCc4ccccc4)CC3)cc2)on1 the results were Shiga inhibitor -16, Cycloheximide cs -3, Pf growth 96h inconclusive, FBPA Giardia inh -7%, Pf growth 48h inconclusive and NS1 inh -4%.
Screening CC(C)(C)NC(=O)C(c1c[nH]c2ccccc12)N(C(=O)Cn1nnc(-c2ccc(F)cc2)n1)c1cccc(O)c1 (stereo not given) returned Shiga inhibitor -9, Cycloheximide cs -2, Pf growth 96h inconclusive, FBPA Giardia inh 0%, Pf growth 48h 2.6µM* and NS1 inh inconclusive.
Screening COc1ccc(C(=O)Nc2ccccc2C(N)=O)cc1 returned Shiga inhibitor 94*, Cycloheximide cs 27*, FBPA Giardia inh -7%, Pf growth 48h 192% and NS1 inh -50%.
For CCOC(=O)c1nn(-c2ccc(C)c(C)c2)cc1O the results were Shiga inhibitor 94*, Cycloheximide cs 42*, FBPA Giardia inh -4%, Pf growth 48h 139% and NS1 inh -37%.

Source: PubChem (National Center for Advancing Translational Sciences (NCATS))
